Assay [1] has as its target Estrogen receptor (Homo sapiens) (UniProt P03372). In words: qHTS assay for small molecule antagonists of estrogen receptor alpha signaling (AID 588513; active = well fitted curve in the direction sought with a large enough effect in the signal ratio, with a control signal flat, not every such curve was filed as active; the % refers to the signal ratio; note: % is set by controls: 0 for no effect and ±100 for the full control effect). Put shortly:
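ER-alpha-UAS-bla GripTite HEK 293 cells in medium with 2% charcoal/dextran-treated FBS were preincubated 4 h at 37 C, dosed with compound (1:2 titration), stimulated with 0.5nM 17-beta-estradiol for 18 h, then read by CCF4 beta-lactamase fluorescence.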

For assay [2] the target is unchanged. In words: qHTS assay for small molecule agonists of estrogen receptor alpha signaling (AID 588514).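 Note: 0% = vehicle only and 100% = reference agonist; nearly all actives have a fitted effect of over 70% in size.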 In outline: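 Efficacy is expressed against 20 nM 17-beta-estradiol (100%) and DMSO basal (0%); EC50 from Hill equation. Assay: beta-lactamase reporter in ER-alpha-UAS-bla HEK 293 cells, 18 h compound incubation, CCF4 detection.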
Assay [3] addresses Glucocorticoid receptor (Homo sapiens) (UniProt P04150). In words: qHTS assay for small molecule agonists of glucocorticoid receptor signaling (AID 588532; active = well fitted curve in the direction sought with a large enough effect in the signal ratio, with a control signal flat; the % refers to the signal ratio;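 note: 100% = dexamethasone at 0.1 µM and 0% = DMSO only wells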). The conditions noted are these: HeLa MMTV-bla, beta-lactamase ratio, agonist, 18 h; stronger effect = higher value; percent of dexamethasone control, DMSO zero. In outline:
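MMTV-bla HeLa, beta-lactamase reporter; medium with 1% charcoal/dextran-stripped FBS; cpds up to 92 uM, 18 h, 37 C; CCF4 readout 460/530 nm; Hill fit → EC50, efficacy vs 0.1 uM dexamethasone = 100%.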

For assay [4] the target is unchanged. In words: qHTS assay for small molecule antagonists of glucocorticoid receptor signaling (AID 588533; active = well fitted inhibition curve with a large enough effect in the signal ratio, with a control signal flat, not every such curve was filed as active; the % refers to the signal ratio;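 note: cells stimulated with 2 nM dexamethasone as agonist; % is set by controls: 0 for no effect and ±100 for the full control effect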). Put shortly: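 Antagonist-mode qHTS: compound titrations added to GRE-bla HeLa cells, then dexamethasone 2 nM final; 18 h, 37 C. CCF4 FRET fluorescence normalized to dexamethasone and DMSO; IC50 from Hill fit.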
The target in assay [5] is Peroxisome proliferator-activated receptor delta (Homo sapiens) (UniProt Q03181). In words: qHTS assay for small molecule agonists of peroxisome proliferator-activated receptor delta signaling (AID 588534).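 Note: 0% = DMSO basal wells and 100% = positive control agonist at 10 µM.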 In outline:
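Agonist-mode qHTS; reporter cells, 5 hrs 37 C pre-incubation; compound titration, 18 hrs 37 C; CCF4 dye, 2 hrs RT; fluorescence read. EC50/efficacy via Hill fit.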

The nature of assay [6]: qHTS assay for small molecule antagonists of peroxisome proliferator-activated receptor delta signaling (AID 588535; active = well fitted inhibition curve with a large enough effect in the signal ratio, with a control signal flat, not every such curve was filed as active; the % refers to the signal ratio;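 for max response: cells co-treated with a PPAR-delta agonist as stimulator during compound exposure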). The conditions noted are these: HEK293T PPARd-UAS-bla, beta-lactamase FRET ratio, 18 h; 460 nm channel. In outline:
(§1)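 Inhibition of PPAR-delta response element-driven beta-lactamase expression is measured in HEK293T cells exposed to a compound titration series for 18 hrs at 37 C. Half-maximal inhibition comes from Hill equation fitting.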

Assay [7] concerns the target Peroxisome proliferator-activated receptor delta (Homo sapiens) (UniProt Q03181). The assay is described as above. Put shortly: as §1
The target of assay [8] is Peroxisome proliferator-activated receptor gamma (Homo sapiens) (UniProt P37231). In words: qHTS assay for small molecule agonists of peroxisome proliferator-activated receptor gamma signaling (AID 588536; active = well fitted curve in the direction sought with a large enough effect in the signal ratio, with a control signal flat, not every such curve was filed as active; the % refers to the signal ratio;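 note: 0% = DMSO basal wells and 100% = rosiglitazone at 2 µM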). In outline:
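Cells were plated and held 6–6.5 h at 37 C, then compounds were added as a titration series. After a further 16 h, CCF4 dye was loaded for 2 h at room temperature and emission at 460/530 nm recorded.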

The target is the same in assay [9]. In words: qHTS assay for small molecule antagonists of peroxisome proliferator-activated receptor gamma signaling (AID 588537; active = well fitted inhibition curve with a large enough effect in the signal ratio, with a control signal flat, not every such curve was filed as active; the % refers to the signal ratio;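 note: reporter cells co-stimulated with 50 nM rosiglitazone agonist during compound treatment; % of control where 0% means no effect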). Put shortly:
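Compounds are tested as concentration series for inhibition of rosiglitazone-driven (50 nM) reporter expression in GeneBLAzer PPAR-gamma-UAS-bla HEK293 cells. After 16 h at 37 C, CCF4 substrate is added for 2 h at room temperature and blue/green fluorescence is measured.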

A short description of assay [10]: qHTS assay for small molecule agonists of retinoid X receptor alpha signaling (AID 588544).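 For activation: 0% = DMSO basal wells and 100% = reference agonist.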 The note with it: HEK293T RXRa-UAS-bla, beta-lactamase reporter, 18 h; 530 nm emission.
The target in assay [11] is Retinoic acid receptor RXR-alpha (Homo sapiens) (UniProt P19793). The description is as above.
Assay [12] deals with Thyroid hormone receptor beta (Homo sapiens) (UniProt P10828). In words: qHTS assay for small molecule agonists of thyroid hormone receptor beta signaling (AID 588545).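 Note: 0% = DMSO only and 100% = 10 nM T3.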 In outline: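 TR-UAS-bla-GripTite HEK 293 cells in medium with 2% charcoal/dextran FBS, 0.1 mM NEAA and 1 mM sodium pyruvate were treated with titrated compounds for 18 hrs at 37 C. Beta-lactamase reporter was read with CCF4 dye (ex 405, em 460/530 nm); EC50 from Hill fits.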

The nature of assay [13]: qHTS assay for small molecule antagonists of retinoid X receptor alpha signaling (AID 588546; active = well fitted inhibition curve with a large enough effect in the signal ratio, with a control signal flat, not every such curve was filed as active; the % refers to the signal ratio;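 note: cells stimulated with 9-cis-retinoic acid as agonist; % is set by controls: 0 for no effect and ±100 for the full control effect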). The note with it: HEK293T RXRa-UAS-bla, beta-lactamase ratio, antagonist mode; measured here: W530 green channel, cytotoxicity proxy. In outline:
(§2)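 Beta-lactamase reporter inhibition, read as CCF4 fluorescence ratio (ex 405, em 460/530 nm) after 2 h at RT. HEK293T UAS-bla cells, 2500/well, were stimulated with 9-cis-RA at 500 or 100 nM final alongside test compound for 18 h at 37 C.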

In assay [14] the target is Retinoic acid receptor RXR-alpha (Homo sapiens) (UniProt P19793). Described as above. The note with it: HEK293T RXRa-UAS-bla, beta-lactamase ratio, antagonist mode. Put shortly: as §2
In assay [15] the target is Thyroid hormone receptor beta (Homo sapiens) (UniProt P10828). In words: qHTS assay for small molecule antagonists of thyroid hormone receptor beta signaling (AID 588547; active = well fitted inhibition curve with a large enough effect in the signal ratio, with a control signal flat, not every such curve was filed as active; the % refers to the signal ratio;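 note: cells stimulated with 0.4 nM T3 agonist during compound exposure; series mostly up to about 77 µM; % is set by controls: 0 for no effect and ±100 for the full control effect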). The note with it: TR-UAS-bla HEK293, beta-lactamase ratio, antagonist mode, 18 h. In outline:
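TR-UAS-bla GripTite HEK293 cells in 2% charcoal/dextran FBS medium were preincubated 4 h at 37 C, given compound (0.59 nM to 92 uM) plus 0.4 nM T3 (final) for 18 h, then CCF4 for 2 h at RT; Hill fit gave IC50.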

Assay [16] is described as follows: qHTS assay for small molecule agonists of the antioxidant response element (ARE) signaling pathway (AID 651741; active = well fitted activation curve with a large enough effect in the signal ratio; the % refers to the signal ratio; note: % of control where 0% means no effect). Put shortly: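 Reporter: beta-lactamase under ARE, stably in HepG2. Exposure: 16 h, 37 C, compounds delivered in DMSO by pin tool after 5 h cell preincubation. Readout: FRET substrate fluorescence after 2 h at RT.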
The nature of assay [17]: qHTS assay for small molecule activators of the p53 signaling pathway (AID 651743; active = well fitted activation curve with a large enough effect in the signal ratio, not every such curve was filed as active; the % refers to the signal ratio; note: series mostly up to about 92 µM; % of control where 0% means no effect). The note with it: HCT-116 p53RE-bla, beta-lactamase FRET ratio, 16 h; activation: stronger effect = higher value. Put shortly:
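Agonist-mode quantitative HTS in HCT-116 cells carrying a p53-response-element beta-lactamase reporter; 16 h compound treatment at 37 C, then FRET substrate loading for 2 h at room temperature and fluorescence read.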

Assay [18] can be described thus: qHTS assay for environmental chemicals that activate the Aryl hydrocarbon Receptor (AhR) signaling pathway (AID 651777; active = well fitted curve in the direction sought with a large enough effect; an effect the other way counts as inactive or inconclusive; note: % of control where 0% means no effect; nearly all actives have a fitted effect of over 15% in size). The conditions noted are these: 1A2-DRE human hepatoma cells, luciferase, 24 h; activation: stronger effect = higher value. In outline: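 Induction of CYP1A2 transcription through AhR is detected by luciferase in 1A2-DRE hepatoma cells. Compounds or DMSO act for 24 hr at 37 C before a 30 min One-Glo step at room temperature.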

The target of assay [19] is Peroxisome proliferator-activated receptor alpha (Homo sapiens) (UniProt Q07869). In words: qHTS assay for small molecule agonists of the peroxisome proliferator-activated receptor alpha (PPARalpha) signaling pathway (AID 651778; active = well fitted curve in the direction sought with a large enough effect; an effect the other way counts as inactive or inconclusive; note: % of control where 0% means no effect). The note with it: PathHunter PPARalpha complementation, chemiluminescence, 6 h; stronger effect = higher value. Put shortly:
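Cells plated at 2,000/well and held overnight at 37 C, 5% CO2, then compound added by pin tool for 6 hr; after PathHunter detection reagent and 60 min at room temperature, chemiluminescence from enzyme complementation was read.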

Assay [20] in a line: qHTS assay for small molecule agonists of the antioxidant response element (ARE) signaling pathway measured by Nrf2-dependant transcriptional activity (AID 720636; active = well fitted curve in the direction sought with a large enough effect in the repeat runs; an effect the other way counts as inactive or inconclusive;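 note: HepG2 cells with an ARE-driven luciferase reporter; % of control where 0% means no effect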). In outline: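 We exposed ARE-luc HepG2 cells, seeded in assay medium with 1% dialyzed FBS and allowed 6 hr to adhere, to test compounds overnight (16 hr, 37 C) before measuring luciferase with ONE-Glo.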
Assay [21] can be described thus: qHTS assay for small molecule agonists of the antioxidant response element (ARE) signaling pathway measured by Nrf2-dependant transcriptional activity - cell viability counter screen (AID 720653; active = well fitted curve in the direction sought with a large enough effect in the repeat runs; an effect the other way counts as inactive or inconclusive; note: % is set by controls: 0 for no effect and ±100 for the full control effect). The note with it: ARE-bla HepG2 viability, CellTiter-Glo ATP luminescence, 16 h; max response: stronger effect = lower value. Put shortly:
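ARE-bla HepG2 cells (2,000/well) rested 5 hrs at 37C/5% CO2, then exposed to compounds in DMSO for 16 hrs. Viability was read in the same wells as intracellular ATP by luminescence, 30 min at room temperature after reagent addition.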

The nature of assay [22]: qHTS assay for cell viability of HEK293 cells (AID 743288; active = well fitted curve in the direction sought with a large enough effect; an effect the other way counts as inactive or inconclusive; note: % is set by controls: 0 for no effect and ±100 for the full control effect; nearly all actives have a fitted effect of over 50% in size). The conditions noted are these: ATP luminescence (CellTiter-Glo), 18 h; max response: stronger effect = lower value. In outline: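 After 18 h compound exposure at 37 C, parental HEK293 cells (2,000/well) are lysed with CellTiter-Glo and luminescence is read following 30 min at room temperature.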
Assay [23] can be described thus: qHTS assay for cell viability of the p53RE-bla HCT-116 cell line (AID 743292; active = well fitted curve in the direction sought with a large enough effect; an effect the other way counts as inactive or inconclusive; note: % is set by controls: 0 for no effect and ±100 for the full control effect; nearly all actives have a fitted effect of over 55% in size). Put shortly:
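In this qHTS counter-screen, metabolically competent p53RE-bla HCT-116 cells were counted via their ATP content. Compounds were applied for 16 h at 37 C and luciferase-coupled luminescence was measured.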

Assay [24] is described as follows: qHTS for Inhibitors of the Functional Ribonucleoprotein Complex (vRNP) of Lassa (LASV) Arenavirus: LASV Primary Screen - GLuc reporter signal (AID 1347082; calls by dose curve; tested in HEK293 reporter line; note: series mostly up to about 57 µM; % is set by controls: 0 for no effect and ±100 for the full control effect; nearly all actives have a fitted effect of over 60% in size).
Assay [25] can be described thus: qHTS for Inhibitors of the Functional Ribonucleoprotein Complex (vRNP) of Lassa (LASV) Arenavirus: Viability assay - alamar blue signal for LASV Primary Screen (AID 1347083; calls by dose curve; tested in HEK293 reporter line; note: series mostly up to about 57 µM; % is set by controls: 0 for no effect and ±100 for the full control effect; nearly all actives have a fitted effect of over 80% in size).
Assay [26] can be described thus: qHTS for Inhibitors of the Functional Ribonucleoprotein Complex (vRNP) of Lymphocytic Choriomeningitis Arenaviruses (LCMV): Viability assay - alamar blue signal for LCMV Primary Screen (AID 1347085; calls by dose curve; tested in HEK293 reporter line; note: series mostly up to about 57 µM; % is set by controls: 0 for no effect and ±100 for the full control effect; nearly all actives have a fitted effect of over 80% in size).
Assay [27] concerns the target Nucleoprotein (Lymphocytic choriomeningitis virus (strain Armstrong)) (UniProt P09992). In words: qHTS for Inhibitors of the Functional Ribonucleoprotein Complex (vRNP) of Lymphocytic Choriomeningitis Arenaviruses (LCMV): LCMV Primary Screen - GLuc reporter signal (AID 1347086). Note: series mostly up to about 57 µM; % is set by controls: 0 for no effect and ±100 for the full control effect; nearly all actives have a fitted effect of over 70% in size.
In assay [28] the target is Nuclear receptor subfamily 1 group I member 2 (Rattus norvegicus) (UniProt Q9R1A7). In words: qHTS assay for small molecule activators of the rat pregnane X receptor (rPXR) signaling pathway (AID 651751; call rule not given here; note: 0% is about no effect). The conditions noted are these: rPXR reporter cells, luciferase (One-Glo), 24 h.
A short description of assay [29]: qHTS assay for small molecule activators of the human pregnane X receptor (PXR) signaling pathway (AID 720659; call rule not given here; note: 0% is about no effect).
Assay [30] concerns the target Bile acid receptor (Homo sapiens) (UniProt Q96RI1). In words: qHTS assay for small molecule antagonists of farnesoid X receptor signaling (AID 588526). Note: % is set by controls: 0 for no effect and ±100 for the full control effect. In outline: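 Concentration-response titrations were fitted to the Hill equation for half-maximal inhibition and maximal response, with data normalised to 50 uM chenodeoxycholic acid and DMSO control wells. Cells: FXR-UAS-bla HEK293T, dialyzed FBS.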

The target in assay [31] is Vitamin D3 receptor (Homo sapiens) (UniProt P11473). In words: qHTS assay for small molecule antagonists of vitamin D receptor signaling (AID 588541). In outline: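 VDR-UAS-bla HEK293T cells (2000/well, 2% charcoal-stripped FBS) were treated with titrated compounds plus 1-alpha,25-dihydroxyvitamin D3 (50 nM or 3 nM final) for 16 h at 37 C. CCF4 beta-lactamase fluorescence was read; Hill fits gave IC50.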

The target is the same in assay [32]. In words: qHTS assay for small molecule agonists of vitamin D receptor signaling (AID 588543).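 Note: 0% = DMSO basal and 100% = reference agonist control.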 In outline:
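GeneBLAzer VDR-UAS-bla HEK293T cells in 2% charcoal-stripped FBS medium were dosed with compound titrations for 16 h at 37 °C; CCF4 β-lactamase readout (405 nm ex, 460/530 nm em). EC50 and efficacy from Hill fits, normalized to 50 nM calcitriol (100%) and DMSO (0%).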

Assay [33] can be described thus: qHTS assay for small molecule activators of the nuclear factor-kappa B (NF-kB) signaling pathway (AID 651749; active = well fitted activation curve with a large enough effect in the signal ratio; the % refers to the signal ratio; note: series mostly up to about 77 µM; % of control where 0% means no effect). The conditions noted are these: NF-kB-bla ME-180 cells, beta-lactamase FRET ratio, 16 h; activation: stronger effect = higher value. Put shortly:
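Human ME-180 cervical cells with an NF-kB-bla construct; compounds added via 23 nL pin transfer, DMSO as vehicle; incubation 16 hr. Reporter activity measured by FRET disruption.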

Inconclusive results are not listed. Active and inactive are the calls of the source. Unless noted, calls come from the whole dose curve.

The text below walks through data of PubChem BioAssay (NCATS).

Sequence of Retinoic acid receptor RXR-alpha (Homo sapiens) (P19793 whole entry, looked up): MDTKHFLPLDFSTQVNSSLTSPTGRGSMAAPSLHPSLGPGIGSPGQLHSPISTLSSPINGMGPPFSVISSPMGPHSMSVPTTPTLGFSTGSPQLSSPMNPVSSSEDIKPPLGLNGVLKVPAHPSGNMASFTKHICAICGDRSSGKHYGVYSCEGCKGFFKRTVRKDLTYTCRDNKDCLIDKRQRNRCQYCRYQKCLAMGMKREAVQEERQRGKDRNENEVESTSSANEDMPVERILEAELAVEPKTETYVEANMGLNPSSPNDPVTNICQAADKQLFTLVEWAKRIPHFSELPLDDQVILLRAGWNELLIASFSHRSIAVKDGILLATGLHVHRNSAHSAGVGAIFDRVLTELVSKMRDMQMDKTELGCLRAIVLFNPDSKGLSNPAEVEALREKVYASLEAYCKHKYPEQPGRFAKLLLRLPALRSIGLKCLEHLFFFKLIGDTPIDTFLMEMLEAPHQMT
Sequence of Nucleoprotein (Lymphocytic choriomeningitis virus (strain Armstrong)) (P09992 whole entry, looked up): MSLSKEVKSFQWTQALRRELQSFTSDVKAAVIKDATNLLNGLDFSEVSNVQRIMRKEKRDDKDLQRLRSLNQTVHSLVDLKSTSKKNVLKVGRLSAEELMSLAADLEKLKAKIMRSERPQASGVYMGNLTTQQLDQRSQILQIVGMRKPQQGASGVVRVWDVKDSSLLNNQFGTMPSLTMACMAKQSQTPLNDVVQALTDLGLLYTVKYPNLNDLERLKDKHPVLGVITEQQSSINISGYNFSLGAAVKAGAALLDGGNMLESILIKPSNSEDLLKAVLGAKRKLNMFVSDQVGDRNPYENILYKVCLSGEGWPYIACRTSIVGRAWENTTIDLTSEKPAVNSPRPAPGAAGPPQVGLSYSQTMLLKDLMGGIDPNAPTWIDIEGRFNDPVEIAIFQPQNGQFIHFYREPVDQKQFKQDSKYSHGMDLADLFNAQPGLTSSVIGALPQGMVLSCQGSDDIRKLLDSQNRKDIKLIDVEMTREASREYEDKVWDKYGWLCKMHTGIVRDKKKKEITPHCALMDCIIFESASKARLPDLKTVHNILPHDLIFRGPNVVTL
Sequence of Glucocorticoid receptor (Homo sapiens) (P04150 whole entry, looked up): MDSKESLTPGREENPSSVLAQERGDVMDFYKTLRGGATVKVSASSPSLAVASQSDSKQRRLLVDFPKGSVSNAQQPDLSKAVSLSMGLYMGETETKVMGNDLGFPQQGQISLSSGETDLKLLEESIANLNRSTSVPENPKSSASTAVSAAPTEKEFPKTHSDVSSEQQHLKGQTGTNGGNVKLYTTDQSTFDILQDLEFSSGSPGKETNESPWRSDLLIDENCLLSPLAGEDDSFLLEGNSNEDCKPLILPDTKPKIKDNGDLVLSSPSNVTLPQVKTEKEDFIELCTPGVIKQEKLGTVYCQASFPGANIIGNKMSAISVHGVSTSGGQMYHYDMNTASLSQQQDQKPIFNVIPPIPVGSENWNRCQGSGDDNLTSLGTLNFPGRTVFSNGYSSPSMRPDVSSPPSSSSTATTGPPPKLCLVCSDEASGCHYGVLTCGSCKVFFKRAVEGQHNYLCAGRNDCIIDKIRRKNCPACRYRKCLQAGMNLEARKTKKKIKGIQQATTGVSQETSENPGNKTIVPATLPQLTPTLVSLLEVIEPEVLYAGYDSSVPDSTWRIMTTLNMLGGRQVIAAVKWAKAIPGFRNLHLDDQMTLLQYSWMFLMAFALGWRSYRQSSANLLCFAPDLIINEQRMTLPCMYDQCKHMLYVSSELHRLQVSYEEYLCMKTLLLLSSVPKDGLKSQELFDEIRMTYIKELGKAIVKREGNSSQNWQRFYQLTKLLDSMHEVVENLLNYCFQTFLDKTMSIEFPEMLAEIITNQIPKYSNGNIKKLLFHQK
Sequence of Estrogen receptor (Homo sapiens) (P03372 whole entry, looked up): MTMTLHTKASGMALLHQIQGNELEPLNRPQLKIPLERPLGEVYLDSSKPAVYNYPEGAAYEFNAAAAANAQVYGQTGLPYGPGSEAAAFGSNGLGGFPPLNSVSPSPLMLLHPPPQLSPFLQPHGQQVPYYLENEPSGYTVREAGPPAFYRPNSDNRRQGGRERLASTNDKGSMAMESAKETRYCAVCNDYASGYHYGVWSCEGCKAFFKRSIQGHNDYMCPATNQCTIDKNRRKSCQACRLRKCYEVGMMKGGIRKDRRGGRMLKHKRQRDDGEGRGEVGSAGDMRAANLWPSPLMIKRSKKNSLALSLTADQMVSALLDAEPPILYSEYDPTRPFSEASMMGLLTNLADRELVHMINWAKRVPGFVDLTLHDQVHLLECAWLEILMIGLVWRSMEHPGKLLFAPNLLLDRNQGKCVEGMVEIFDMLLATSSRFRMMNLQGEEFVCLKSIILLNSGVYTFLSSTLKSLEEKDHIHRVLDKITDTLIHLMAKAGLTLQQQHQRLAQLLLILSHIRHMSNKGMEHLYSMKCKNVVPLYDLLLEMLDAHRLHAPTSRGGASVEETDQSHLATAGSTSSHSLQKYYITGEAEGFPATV
Sequence of Thyroid hormone receptor beta (Homo sapiens) (P10828 whole entry, looked up): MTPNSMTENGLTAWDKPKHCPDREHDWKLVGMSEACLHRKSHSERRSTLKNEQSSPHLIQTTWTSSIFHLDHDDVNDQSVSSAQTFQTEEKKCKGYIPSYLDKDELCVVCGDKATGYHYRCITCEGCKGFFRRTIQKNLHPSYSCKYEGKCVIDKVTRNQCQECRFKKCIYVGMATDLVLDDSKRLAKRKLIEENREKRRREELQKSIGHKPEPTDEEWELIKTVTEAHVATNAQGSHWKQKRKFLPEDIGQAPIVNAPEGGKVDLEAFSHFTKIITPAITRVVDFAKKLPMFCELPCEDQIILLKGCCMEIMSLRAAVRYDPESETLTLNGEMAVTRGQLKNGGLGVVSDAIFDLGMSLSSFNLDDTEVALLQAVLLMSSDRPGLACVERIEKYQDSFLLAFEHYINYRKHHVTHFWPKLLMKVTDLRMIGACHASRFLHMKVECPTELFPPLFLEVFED
Sequence of Peroxisome proliferator-activated receptor gamma (Homo sapiens) (P37231 whole entry, looked up): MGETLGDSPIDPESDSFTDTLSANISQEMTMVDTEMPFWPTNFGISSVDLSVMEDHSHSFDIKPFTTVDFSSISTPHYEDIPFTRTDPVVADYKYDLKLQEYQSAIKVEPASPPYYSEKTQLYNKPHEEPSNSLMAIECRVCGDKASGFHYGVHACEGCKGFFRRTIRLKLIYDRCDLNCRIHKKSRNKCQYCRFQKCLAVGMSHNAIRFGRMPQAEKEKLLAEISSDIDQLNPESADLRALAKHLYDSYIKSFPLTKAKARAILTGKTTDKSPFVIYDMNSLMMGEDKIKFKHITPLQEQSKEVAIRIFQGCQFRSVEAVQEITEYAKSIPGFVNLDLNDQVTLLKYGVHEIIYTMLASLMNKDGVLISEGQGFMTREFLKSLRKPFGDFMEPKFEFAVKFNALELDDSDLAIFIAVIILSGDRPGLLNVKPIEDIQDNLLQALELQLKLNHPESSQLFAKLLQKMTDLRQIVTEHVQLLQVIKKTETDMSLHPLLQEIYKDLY
Sequence of Peroxisome proliferator-activated receptor delta (Homo sapiens) (Q03181 whole entry, looked up): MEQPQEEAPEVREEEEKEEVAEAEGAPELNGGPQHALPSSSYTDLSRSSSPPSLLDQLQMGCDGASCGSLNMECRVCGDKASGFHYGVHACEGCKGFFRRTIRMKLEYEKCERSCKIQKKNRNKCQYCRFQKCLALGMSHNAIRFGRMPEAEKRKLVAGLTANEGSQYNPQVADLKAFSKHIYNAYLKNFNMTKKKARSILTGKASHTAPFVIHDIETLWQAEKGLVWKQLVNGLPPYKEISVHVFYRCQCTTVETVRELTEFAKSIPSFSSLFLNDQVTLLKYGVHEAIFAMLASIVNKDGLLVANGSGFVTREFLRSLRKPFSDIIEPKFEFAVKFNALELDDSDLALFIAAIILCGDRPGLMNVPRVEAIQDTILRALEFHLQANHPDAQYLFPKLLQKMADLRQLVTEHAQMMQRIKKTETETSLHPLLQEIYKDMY
Sequence of Vitamin D3 receptor (Homo sapiens) (P11473 whole entry, looked up): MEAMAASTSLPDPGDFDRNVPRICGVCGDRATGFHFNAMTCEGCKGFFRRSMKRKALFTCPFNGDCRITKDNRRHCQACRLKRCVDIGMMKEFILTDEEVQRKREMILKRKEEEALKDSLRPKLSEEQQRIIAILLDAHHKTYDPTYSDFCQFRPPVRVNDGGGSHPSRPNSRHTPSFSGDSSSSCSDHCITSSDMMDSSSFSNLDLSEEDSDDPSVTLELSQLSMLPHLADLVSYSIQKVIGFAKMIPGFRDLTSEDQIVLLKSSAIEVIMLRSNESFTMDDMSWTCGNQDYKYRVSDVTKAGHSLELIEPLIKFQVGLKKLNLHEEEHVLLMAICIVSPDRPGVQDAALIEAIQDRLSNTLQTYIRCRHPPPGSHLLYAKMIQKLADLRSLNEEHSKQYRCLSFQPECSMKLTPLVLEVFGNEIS
Sequence of Peroxisome proliferator-activated receptor alpha (Homo sapiens) (Q07869 whole entry, looked up): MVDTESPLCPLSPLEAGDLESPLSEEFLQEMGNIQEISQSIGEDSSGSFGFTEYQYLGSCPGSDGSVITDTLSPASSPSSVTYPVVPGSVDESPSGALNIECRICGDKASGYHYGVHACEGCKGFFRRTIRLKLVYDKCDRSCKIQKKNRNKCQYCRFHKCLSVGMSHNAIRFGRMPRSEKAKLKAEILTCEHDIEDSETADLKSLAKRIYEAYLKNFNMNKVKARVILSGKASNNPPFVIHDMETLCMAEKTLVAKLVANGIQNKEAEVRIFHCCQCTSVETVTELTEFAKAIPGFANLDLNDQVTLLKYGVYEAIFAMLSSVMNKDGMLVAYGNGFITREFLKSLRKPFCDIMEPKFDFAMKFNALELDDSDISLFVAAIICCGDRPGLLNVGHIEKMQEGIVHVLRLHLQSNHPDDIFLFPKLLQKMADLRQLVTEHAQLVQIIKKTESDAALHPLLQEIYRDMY

`C[C@H]1O[C@H](OC2[C@@H](O)[C@@H](O)C(O)[C@H](O)[C@H]2O)[C@@H](N)C[C@@H]1N=C(N)C(=O)O` (stereo partly drawn): the Potency result in [1], in assay [2], in assay [4], in assay [5], in [9] and in assay [12] was “inactive” throughout. Also, the Potency entry in [16], in assay [20], in [24], in assay [25], in assay [26] and in [27] was “inactive” in each case. Further, the activation in [3] is -3.89% (inactive); in assay [17], 0.472% (inactive); in [18], -0.0561% (inactive). For the same compound, the max response is -16.5% in assay [6]; -7.18% in assay [10]; -6.74% in assay [13]; -1.33% (inactive) in [14]; -0.85% (inactive) in [19]; 3.51% (inactive) in assay [21]. Further, the max response in assay [22] is 0.169% (inactive); in assay [28] it was -0.488% (inactive). Besides, the compound was classed as inactive in [7], in assay [8], in assay [11], in [23] and in [29]. Besides, the activity change % (negative = inhibition) in assay [15] was 1.51% (inactive).
Consider `CC(C)=CCCC(C)CCO` (stereo not drawn), for which the Potency result in [5], in assay [24], in assay [25], in assay [26] and in assay [27] was “inactive” each time.
Take `CCOP(=S)(OCC)SCSCC`: the Potency result in assay [2], in assay [30], in [4], in [5], in [9] and in assay [32] was “inactive” throughout. The Potency result in assay [12], in [16], in assay [24], in assay [25], in assay [26] and in assay [27] was “inactive” throughout. The activation was -1.34% (inactive) in assay [3], -1.47% (inactive) in [33] and 2.07% (inactive) in assay [18]. In addition, the max response in assay [6] was 1.66%; in assay [10], -8.57%; in assay [13], -4.53%; in assay [14], -2.19% (inactive); in [19], -0.311% (inactive); in assay [21], 6.11% (inactive). In addition, the max response was -10.1% (inactive) in assay [22] and 5.3% (inactive) in [28]. Further, the outcome in assay [7], in [8], in [31], in [11], in assay [23] and in assay [29] was inactive.
